# Test results from the supplement of paper PMC12632987.
# Over roughly 4,500 sequences, “median log2 fold change of GCK-ALFA target abundance (FLAG IP / Myc IP barcode read proportion)” has its median near 0.078; the lowest 2% begin near -0.6. The entries come from a sample that favours the lowest values as a whole.
# B1: GBRAP_184_5358 (protein)
# chain: EVRHLSVTVETKEEAVEKLAEAREEIRASGLPTVLVVELKNADLETVETVMELLAELREEGLIERGIVVVDDDRSEEEIDKMVELADRYGVDLVVAIPEE
# B2: GBRAP_159_3958 (protein)
# chain: MEELEKRVKEAKEKAKDNPEVVKLIEEVYDLIKEGEDAETIADFTVGSIVTLDVTPEEARLVLSVLPEETRRLAAEDLAYLAEELGREDLAAAARAILEE
# B3: GBRAP_128_3325 (protein)
# chain: MNEERIKEAEEIIKEIVKADVEEAKKLTEELLKLMETMTDEERDIVVEIMEKELEKLDAEKLDAIADTIRELQPTLDPLTARYAAEIEVEALNLAEEKEE
# B4: GBRAP_160_4147 (protein)
# chain: SAELKALIEEIREITEEAIKLMEGETPEEAKVIARVALGEIVMLVFSNEAVSEETEEEVGEVADEAEAHLRANPDLTVEEIKAILREAGEEVIEIIEKEV
# B5: GBRAP_160_4149 (protein)
# chain: SEELKKLIKEIKEITEEAIKLMEGETPEEAKVIAKVALGEIVMLVESNEEVSEETEEKVGEIADEAEEYLDENPDLTVEEIKELLKKAGEEVIKIIEEEL
# B6: GBRAP_52_5941 (protein)
# chain: SSSRLKEIAEELIKLALAGDEEGLRKKAREIAKTYSDEEILAIAKEIAKMAKEAPKEDLDAYFRLMEILTEELEKEGRSEELISEIEGLMAKAMYENELK
# B7: GBRAP_160_4588 (protein)
# chain: MESLEKMKEIVREELEEAKEMIVGETAEQRATIVLGAGGEIVMELSENPEASDELEDEVLKIADEAADTILANPNITEEEFNALLDEMEKKMIEAIEKHL
# B8: GBRAP_11_2927 (protein)
# chain: KKEKIKEIAELAEELAEAADRLIAEGTDNEELRKKLEELLEKLVELVKEYGDEADKKDAEHMRELWEKAKADPANAVQYLTELRNEARVLSGIYLLEYDE
# B9: GBRAP_139_3733 (protein)
# chain: SADDAAVAEVVALTKRSVETGGALVAEIADALNALDEDTADRAAEAMAEVLETQPFDVAEALFDALIDTLLTEHKNEDLATIVEAAANRALARIAVREEA
# B10: GBRAP_52_6365 (protein)
# chain: MLEEAVELLRKAVEATLAGKEEEAEEILKEIVENFSDETIVKAVERLAEEVATKTLEEAEAFLDTAIRLADIMLEAGRDEAKADEIEAIAAKAYSAVLAK
# B11: GBRAP_160_4221 (protein)
# chain: SETIERIVKIFRENFEEAVELIEGESLEEQKVILDVAVGEVILEVSSDENVTDEMEEVVEKKAEEAAEELLKLKNASREEKLKLIEEKAKELKKELEKLA
# B12: GBRAP_160_4219 (protein)
# chain: METIERIVEIFRENFLEALELIEGESEEERKVILDVAVGEIILEVDSDENVTDEMEEVVDEKARELAEELLKLKNASEEEKRALIEEKAEELREELEKLA
# B13: GBRAP_166_4915 (protein)
# chain: SMEELLEEAKRRIEELVKKIPKTDREKQVELAIEIAEVLEELEKAGASEEELDELWRHLAEALKEAGLDVERLMAVVAAAAGLDEEEMERVDEIVEEVLA
# B14: GBRAP_52_6254 (protein)
# chain: MRARLRADAREIVALVAAGREEEARALARDIAENYNEEELRLFVDEMAALAREARPEELDTVWRAAELMAEELEAAGKPEILVDDLLARVAAAAVEVLAR
# B15: GBRAP_52_6083 (protein)
# chain: MEKEIEETANKIYEAIKAGDKEKALELIKEAIKKFSPEEIKEMLKLTAEKVASLGDEKHELFVDILTEAEDLMIEAGISEEEALLIVGDAEAALAKAVAA
# B16: GBRAP_52_6084 (protein)
# chain: MKEKIEKTAKEIYEAIKAGDKEKALELIKKAVEEFSKEEIKEMLELTAKRVASLGDDAHELFVDILDEAEDILIEAGISEDDALLIVGSAEAALAKAVAA
# B17: GBRAP_52_6085 (protein)
# chain: MEEEIEERAEEIYEAIKAGDKEKALALIKKAIKEFSAEEIKRMLELTAKRVASLGDDAHELFVDILGEAEDLLIEAGISEEEALAIVGAAEAALARAVAA
# B18: GBRAP_160_4760 (protein)
# chain: KEKLKKLKEEVEEIFKEHLEMLKEVKPEEAPTVVRGAMGEVIMEVMSSEAASDELEEKIGEIADEAEEEAEANKDAPVEFHIKILEEARKKILSLIEEEI
# B19: GBRAP_125_2982 (protein)
# chain: PTEQELEDLRRFARALGLDEEEAEEAAELARAHSLRGTVYAILAALGEEEAADLVEKLTEEEVARVLRRVAAYLEAHPDATPEEVVALFRELAEEELAKR
# B20: GBRAP_139_3718 (protein)
# chain: SAAEEKIEKAKEIVEKYKDDLEKLAKELAKLISEVDGETALEIVRAAAEELKDWSWEEWEEFIELLEKELKELGFDEDDVLAIKGEFEAVMAKHLMAKEA
# B21: GBRAP_117_2578 (protein)
# chain: MEEREEVKRRLRETVREAGKRLEESKSLSPEERRKVEEEVRERIAEAVREALEVLSREEVLDIVEEELLEFDAETYFKIMSFVEEAIEEIREEEEREREE
# B22: GBRAP_11_2868 (protein)
# chain: KKEKLEELAKLVKEAIEKLEKLLKEGVDNEELRKEIKKLLKEALKLAEKYASPAVAELLKIALEDLEKAEEDPENAKEYVERALAALRVAHGDLLLEIDE
# B23: GBRAP_172_4999 (protein)
# chain: GTTLLKLNLLGLSKEEAVETAVKAVKETIEKTGNNLVVAVIADDEETVEAVEKAIKKVAKEKGVKVEVVGEAYRSEEDERRVLAAAEAEKINLEYEEEEK
# B24: GBRAP_11_2687 (protein)
# chain: KKEKLEEGAKLAEELAKLIEELLKEGVDNEKLLKELEKKLKELEKLTKEYADKASQKLTEDIKETWEEMLKDPEKAEEYAKEMLAGARVLAGDYLLEIEE
# B25: GBRAP_160_4409 (protein)
# chain: SEELKKTAERILEAVKEELELLLELGEIDPEAAAGLLEGTILLEVFEDDSLTEEQEEKLEELAEELAEELRKRLEEEGKMTEEIKEELLKLAKEGLEKII
# B26: GBRAP_160_4407 (protein)
# chain: SEALKETAERILEAVKDELDLLLELGKIDPKAAAGLLEGTVLLEMFEDDSLTEEQEEKLEELAERLAERLEKLLKEEGEMTEEIRKELLEEAKRGLEEII
# B27: GBRAP_160_4408 (protein)
# chain: SEELEETAERILEAVEDELELLLELGEVDPEAAAGLLEGTILLEAFEDDSLTEEQEEEIEELAEELAERLERLLKEEGRMTEEIVEELLEEAEEGLEEII
# B28: GBRAP_14_3807 (protein)
# chain: MEEKKKAITDNTDELKEIVTEILKDAPQEVRDAVLAAIEDFRKTVIENNLNPDEIAELGDELVKKVEEITKDLPADVRARVLAAVRVHTGEIILEVEELE
# B29: GBRAP_95_7033 (protein)
# chain: EDDKLALESAIEVAVAAAELGDDDAAARALREALELLKKAGKVELDEELLKEAIDVIERVGVKKLPREDVLELLELLLEAAETEEVKELAEKAIERVKKR
# Target: GABARAP, O95166
# Test: median log2 fold change of GCK-ALFA target abundance (FLAG IP / Myc IP barcode read proportion) (log2 ratio); each designed protein is fused to an ALFA-tag nanobody in HEK293 cells to bring the named protein to FLAG-tagged glucokinase (GCK); Myc marks an untargeted standard; higher = target protein stabilised (more abundant)
# Conditions: target protein: 3xFLAG-MCP-GCK-ALFA reporter; HEK293 landing pad (RPLP)
# Protocol: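 LABEL-seq trans screen in HEK293 landing-pad cells. Each de novo designed 100-aa effector handle, binding the indicated effector (E3 ligase, DUB or autophagy protein), is fused to a constant NbALFA target handle and induced with 2 ug/mL doxycycline. A FLAG-MCP-GCK-ALFA target and a Myc-MCP standard reporter were transfected, and after 48 h circRNA barcodes were recovered by anti-FLAG and anti-Myc IP and sequenced. The value is the median across barcodes (at least 3 per design) of log2(FLAG/Myc read-proportion ratio), with the two transfection replicates pooled. Negative values mean degradation and positive values mean stabilisation of the target.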
# GABARAP, O95166, sequence (O95166 whole entry, the tested form may be a part): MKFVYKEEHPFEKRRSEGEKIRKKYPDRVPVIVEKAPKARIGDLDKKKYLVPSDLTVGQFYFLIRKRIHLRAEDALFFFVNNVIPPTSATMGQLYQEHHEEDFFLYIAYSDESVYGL
row,Binder,median log2 fold change
1,B1,-0.0422
2,B2,0.0598
3,B3,0.156
4,B4,-0.617
5,B5,-0.271
6,B6,0.165
7,B7,-0.211
8,B8,0.134
9,B9,0.133
10,B10,-0.000301
11,B11,-0.86
12,B12,-0.349
13,B13,0.0994
14,B14,-0.285
15,B15,-0.22
16,B16,-0.732
17,B17,-0.146
18,B18,-0.185
19,B19,-0.551
20,B20,0.0839
21,B21,0.274
22,B22,0.0406
23,B23,0.15
24,B24,0.232
25,B25,-0.32
26,B26,-0.289
27,B27,-0.872
28,B28,0.206
29,B29,0.148
